About 83,000 compounds went through this panel and 20% of them were active in at least one assay; those are over-represented in the sample as a whole.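 Percent growth is the endpoint: 0 to 100 indicates growth inhibition (40 means 60% inhibition), 0 means no net growth, and negative values indicate cell death.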 The source made the active and inactive calls. Rule for the calls: active = growth percent below 10; inactive = the rest.
Tests used:
Test in all cases: NCI-60 one-dose screen, 48 h (100 = growth as untreated, 0 = no growth, -100 = all killed)
Conditions in all cases: 10 µM unless noted
[1] = tested on: DU-145 prostate
[2] = tested on: K-562 leukemia
[3] = tested on: MALME-3M melanoma
[4] = tested on: MDA-MB-231 breast
[5] = tested on: RXF 393 renal
[6] = tested on: SF-268 CNS
[7] = tested on: SF-295 CNS
[8] = tested on: SF-539 CNS
[9] = tested on: M14 melanoma
[10] = tested on: HCT-15 colon
[11] = tested on: HT29 colon
[12] = tested on: SNB-75 CNS
[13] = tested on: SNB-19 CNS
[14] = tested on: U251 CNS
[15] = tested on: PC-3 prostate
[16] = tested on: SK-MEL-5 melanoma
[17] = tested on: UACC-62 melanoma
[18] = tested on: LOX IMVI melanoma
[19] = tested on: SK-MEL-28 melanoma

Measured: growth

C#CCC1(c2ccc(F)c(F)c2)NS(=O)(=O)c2ccccc21 (stereo unspecified)
inactive: [1] 107% | [2] 89.4% | [3] 93.7% | [4] 109% | [5] 114% | [6] 102% | [7] 105% | [8] 104% | [9] 107% | [10] 103% | [11] 82.9% | [12] 99.1% | [13] 108% | [14] 96.4% | [15] 91.8% | [16] 103% | [17] 106% | [18] 98% | [19] 121%

O=C1Nc2cc(Cl)ccc2/C1=C/c1ccc(N2CCOCC2)s1
inactive: [1] 110% | [2] 98.5% | [3] 96.5% | [4] 99% | [5] 93.9% | [6] 114% | [7] 86.8% | [8] 92.3% | [9] 111% | [10] 112% | [11] 97.3% | [12] 101% | [13] 86.6% | [14] 96.7% | [15] 92.5% | [16] 104% | [17] 103% | [18] 106% | [19] 114%

COc1ccc(/C(=N/O)c2cc(F)c(F)c(OC)c2F)cc1O
inactive: [1] 16.9% | [2] 10.3% | [3] 60.7% | [4] 47.8% | [5] 16.7% | [6] 48.1% | [9] 15.4% | [10] 22.9% | [11] 28% | [13] 38.8% | [14] 18.2% | [15] 21.5% | [16] 14.1% | [17] 29.8% | [18] 46.5% | [19] 66.9%
active: [7] 1.83% | [8] -22.8% | [12] -11%

CC1CCN(C(=O)CSc2nc3sc4c(c3c(=O)[nH]2)CCCC4)CC1
inactive: [1] 101% | [2] 86.1% | [3] 109% | [4] 105% | [5] 117% | [6] 113% | [7] 88.4% | [8] 98.2% | [9] 109% | [10] 102% | [11] 116% | [12] 99.5% | [13] 106% | [14] 95.5% | [15] 100% | [16] 91.8% | [17] 105% | [18] 86.4% | [19] 125%

Cc1oc2ncnc(Nc3ccccc3)c2c1C(=O)NCCO
inactive: [1] 105% | [2] 29.4% | [3] 107% | [4] 75% | [5] 104% | [6] 99.8% | [7] 100% | [8] 88.6% | [9] 106% | [10] 98.1% | [11] 106% | [12] 90.7% | [13] 93.9% | [14] 102% | [15] 107% | [16] 97.5% | [17] 86.2% | [18] 95.4% | [19] 98.9%

CCN(CC)S(=O)(=O)c1ccc2[nH]c(=O)cc(C(=O)Nc3ccc(OC)cc3OC)c2c1
inactive: [1] 157% | [2] 115% | [3] 118% | [4] 98.3% | [6] 95% | [7] 97.9% | [8] 133% | [9] 109% | [10] 106% | [11] 126% | [12] 110% | [13] 104% | [14] 108% | [15] 105% | [16] 111% | [17] 103% | [18] 106% | [19] 123%
active: [5] 9.24%

O=C1OC(c2ccccc2)=N/C1=C\c1ccc([N+](=O)[O-])cc1
inactive: [1] 109% | [2] 112% | [3] 89% | [4] 94.1% | [5] 101% | [6] 101% | [7] 103% | [8] 99.2% | [9] 95.4% | [10] 104% | [11] 98.8% | [12] 84.8% | [13] 107% | [14] 102% | [15] 94.4% | [16] 99.2% | [17] 95.5% | [18] 96.9% | [19] 102%

CCSc1nnc(NC(=O)Cc2ccc(Cl)cc2)s1
inactive: [1] 105% | [2] 89.4% | [3] 105% | [4] 114% | [5] 20.6% | [6] 110% | [7] 98.3% | [8] 97.4% | [9] 107% | [10] 98.3% | [11] 114% | [12] 106% | [13] 97.4% | [14] 98.7% | [15] 101% | [16] 107% | [17] 97% | [18] 97.1% | [19] 113%

Cc1ccc(S(=O)(=O)OCC(=O)Nc2ccc(C(=O)O)c(O)c2)cc1
inactive: [1] 100% | [2] 70.2% | [3] 106% | [4] 97.2% | [5] 63.1% | [6] 97% | [7] 110% | [8] 96.1% | [9] 95.4% | [10] 109% | [11] 98.6% | [12] 98.8% | [13] 108% | [14] 96.7% | [15] 91.3% | [16] 96.3% | [17] 99.9% | [18] 78.5% | [19] 98.6%

COc1ccc(N=C2NN=C(c3ccc(F)cc3)CS2)cc1OC
inactive: [1] 103% | [2] 107% | [3] 104% | [4] 91.6% | [5] 78.3% | [6] 116% | [7] 90.8% | [8] 102% | [9] 105% | [10] 96.5% | [11] 100% | [12] 123% | [13] 94.3% | [15] 93.2% | [16] 86.8% | [17] 86.6% | [18] 85.5% | [19] 114%

O=C(NCCc1c[nH]c2ccccc12)C1Cc2ccccc2CN1C(=O)c1ccco1 (stereo unspecified)
inactive: [1] 114% | [2] 71.5% | [3] 96.2% | [4] 96.2% | [5] 154% | [6] 111% | [7] 113% | [8] 103% | [9] 107% | [10] 111% | [11] 114% | [12] 106% | [13] 112% | [14] 98.5% | [15] 96.9% | [16] 95.6% | [17] 93.4% | [19] 116%

C=C1C(=O)O[C@H]2[C@H]1CC/C(COC(=O)NCCc1ccc(Br)cc1)=C\CC[C@@]1(C)O[C@@H]21
inactive: [3] 73.7% | [6] 42.4% | [7] 86.5% | [8] 20.2% | [9] 19.9% | [12] 56.8% | [13] 40.9% | [14] 41.2% | [16] 64% | [19] 30.6%
active: [1] -33.6% | [2] 5.94% | [4] -33.4% | [5] -35.3% | [10] 1.58% | [11] -46.7% | [17] -54.3% | [18] -68.2%

O=C1CCCCN1CCCCC#Cc1ccccc1C#Cc1ccccn1
inactive: [1] 109% | [2] 93.6% | [3] 100% | [4] 102% | [5] 56.6% | [6] 107% | [7] 109% | [8] 103% | [9] 112% | [10] 94.7% | [11] 88.6% | [12] 91.9% | [13] 108% | [15] 95.1% | [16] 98.2% | [17] 83.9% | [18] 96.8% | [19] 110%

Nc1cc2c(cc1N)-c1cc(N)c(N)cc1C2
inactive: [1] 118% | [2] 107% | [3] 102% | [4] 83.8% | [5] 107% | [6] 91.4% | [7] 113% | [8] 103% | [9] 101% | [10] 97.4% | [11] 107% | [12] 79.9% | [13] 107% | [14] 99.1% | [15] 80.5% | [16] 101% | [17] 99.9% | [18] 94% | [19] 115%

Cc1cccc2cc(/C=C/C(=O)/C=C/c3ccc(Cl)cc3)c(=O)[nH]c12
active: [11] 7.76%
inactive: [1] 39.1% | [2] 10.8% | [3] 106% | [4] 25.7% | [5] 36.8% | [6] 62% | [7] 83.8% | [8] 69.7% | [9] 30.5% | [10] 43.6% | [12] 79.7% | [13] 49.5% | [14] 10.6% | [15] 33.8% | [16] 91.2% | [17] 30.4% | [19] 75.4%

COc1ccc(/C=C/C(=O)/C=C/c2cc3ccc(Cl)cc3[nH]c2=O)cc1
inactive: [1] 88.2% | [2] 53.2% | [3] 107% | [4] 59.4% | [5] 86.9% | [6] 86.5% | [7] 94.8% | [8] 92% | [9] 86.4% | [10] 87.4% | [11] 80.6% | [12] 76.2% | [13] 80.9% | [15] 76.1% | [16] 98.6% | [17] 72.1% | [18] 48.5% | [19] 103%

C=C1C(=O)O[C@H]2[C@H]1CC/C(COC(=O)NCCc1cccc(OC)c1)=C\CC[C@@]1(C)O[C@@H]21
active: [5] -2.81% | [10] 5.34% | [11] 1.86%
inactive: [1] 16.5% | [2] 11.5% | [3] 85.3% | [4] 29.4% | [6] 55.4% | [7] 89.2% | [8] 38.9% | [9] 29.9% | [12] 76.1% | [13] 56.9% | [14] 66% | [15] 50.5% | [16] 87.6% | [17] 22.8% | [19] 46.7%
